High-throughput results (PubChem)
Rows were chosen to be rich in hits. Some 3.2% of all compounds tested hit in one or more screens of this group.
Mtb FBA inh – Mtb FBA enzyme inhibitors, primary screen, biochemical, fluorescence, strain H37Rv | Fructose-bisphosphate aldolase (Mycobacterium tuberculosis (strain ATCC 25618 / H37Rv)), … | purified M. tuberculosis FBA, fluorescence read-out | inhibition, % at 1 µM | 360,000 tested, 2.3% active | AID 588726, 2011; in the data active = inhibition above about 27%
Mtb bLac sens – beta-lactam sensitization of Mtb H37Rv, H37Rv; M. tuberculosis H37Rv growth with meropenem, percent inhibition; inhibition, % at 25 µM; 330,000 tested, 0.27% active; AID 434955, 2010; call rule not given here;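 note: growth measured after seven days incubation then overnight dye step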
Rv3671c protease – Rv3671c serine protease inhibitors, primary screen, biochemical, fluorescence polarization, M. tuberculosis H37Rv; inhibition, % at 5.96 µM; 320,000 tested, 0.048% active; P9WHR9; in the data active = inhibition above about 38%;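 note: extracellular domain of Rv3671c used as enzyme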
SSB-PriA inh – inhibitors of Klebsiella pneumoniae PriA binding to SSB C-terminal tail, primary screen, biochemical, AlphaScreen; AlphaScreen SSBct-PriA binding, biotinylated peptide; AID 1272365, 2023; inhibition, % at 33 µM; 430,000 tested, 0.6% active; in the data active = inhibition mostly above about 37%, no sharp cut-off; inactive = mostly below about 20%
Mtb UGM inh – M. tuberculosis UGM enzyme inhibitors, primary screen, biochemical, fluorescence polarization, single point; UDP-galactopyranose mutase (Mycobacterium tuberculosis (strain ATCC 25618 / H37Rv)), …; inhibition, % at 10 µM; 320,000 tested, 0.06% active; purified UGM, fluorescence polarization probe displacement; AID 504406, 2011; in the data active = inhibition above about 10%, passing the limit was not always enough
Target sequence (P9WIQ1 whole entry, looked up): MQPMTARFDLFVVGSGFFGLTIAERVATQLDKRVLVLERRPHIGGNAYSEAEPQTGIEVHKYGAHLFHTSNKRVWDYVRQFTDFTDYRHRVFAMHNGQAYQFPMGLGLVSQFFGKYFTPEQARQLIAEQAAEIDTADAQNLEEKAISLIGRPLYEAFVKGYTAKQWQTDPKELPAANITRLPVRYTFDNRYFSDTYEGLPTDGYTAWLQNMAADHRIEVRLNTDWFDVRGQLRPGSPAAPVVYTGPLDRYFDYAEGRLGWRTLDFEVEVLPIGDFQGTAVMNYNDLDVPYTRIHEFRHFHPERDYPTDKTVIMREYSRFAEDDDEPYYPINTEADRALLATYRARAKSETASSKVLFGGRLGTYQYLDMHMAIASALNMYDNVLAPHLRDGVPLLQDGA
GDH-TPI inh – GDH-TPI coupling enzyme inhibitors, primary screen, artefact control for M. tuberculosis FBA inhibitor project, biochemical, absorbance, full deck | GDH-TPI coupled enzyme counterscreen, NADH absorbance | inhibition, % at 4.8 µM | 360,000 tested, 1.2% active | AID 588335, 2011; in the data active = inhibition above about 30%
Large screens that a line does not name were inactive.

O=C(CSc1nnc(NC(=O)c2ccco2)s1)NC1CCCC1	GDH-TPI inh 40.2
Cc1cc(C)c([N+](=O)[O-])cc1-c1ccc(/C=N/c2c(-c3ccco3)nc3ccccn23)o1	GDH-TPI inh 32.9 (no result: SSB-PriA inh)
Cc1csc(NC(=O)CSc2nnc3[nH]c(=O)cc(C)n23)n1	none (no result: Mtb FBA inh, Mtb bLac sens, Rv3671c protease, Mtb UGM inh, GDH-TPI inh)
COc1ccc(-c2nc(C#N)c(N3CCN(c4ccccc4)CC3)o2)cc1	none
CC(=O)N1CCc2c(sc(NC(=O)Cc3ccc(F)cc3)c2C#N)C1	SSB-PriA inh 60
COc1ccc(-c2cc(C(=O)Nc3ccc(S(=O)(=O)Nc4onc(C)c4C)cc3)c3ccccc3n2)cc1OC	GDH-TPI inh 41.8
Cc1nc2ccccc2c(=O)n1/N=C/c1ccc(N(C)C)cc1	GDH-TPI inh 41 (no result: SSB-PriA inh)
COc1ccc(/C=C2/N=C(c3cccs3)OC2=O)cc1OC(C)C	none
O=C(O)CCC(=O)N1CCN(c2nc(-c3ccccc3)c3ccccc3n2)CC1	none
COc1cc(-c2cc(C(=O)NCC3CCCN3c3ccccc3)[nH]n2)cc(OC)c1OC (stereo not given)	SSB-PriA inh 59 (no result: Mtb FBA inh, Mtb bLac sens, Rv3671c protease, Mtb UGM inh, GDH-TPI inh)
Cc1c(CC(=O)O)c(=O)oc2cc(OCc3ccc(F)cc3Cl)ccc12	Mtb FBA inh 167
CCCCCc1cc(=O)oc2c(C(CCN3CCCCC3)c3ccc4c(c3)OCO4)c(OC)cc(OC)c12 (stereo not given)	SSB-PriA inh 42
CCC1(O)C(=O)OCc2c1cc1n(c2=O)Cc2cc3c(N)cccc3nc2-1 (stereo not given)	none (no result: Mtb bLac sens, Rv3671c protease, Mtb UGM inh)
CCOc1ccc(NC(=O)CN(C)C(=O)c2cc(C)nc3ccccc23)cc1OCC	none
CC(=O)OCC1OC(Sc2nc3ccccc3[nH]2)C(OC(C)=O)C(OC(C)=O)C1OC(C)=O (stereo not given)	none (no result: Mtb FBA inh, Mtb bLac sens, Rv3671c protease, Mtb UGM inh, GDH-TPI inh)
Cc1sc2nc(C)n(N=Cc3ccccc3)c(=O)c2c1C	none (no result: Mtb FBA inh, Mtb bLac sens, Rv3671c protease, Mtb UGM inh, GDH-TPI inh)
COCCCNC(=O)/C(=C\c1cccn1C)NC(=O)c1cccs1	GDH-TPI inh 34.4 (no result: Mtb UGM inh)
CCOC(=O)c1csc(NC(=O)c2cc(C)nn2C)n1	none (no result: Mtb FBA inh, Mtb bLac sens, Rv3671c protease, Mtb UGM inh, GDH-TPI inh)
COc1cc(OC)c2ccc(=O)oc2c1C(CCN1CCN(c2ccccc2)CC1)c1ccc(N(C)C)cc1 (stereo not given)	SSB-PriA inh 55
CN(c1ccc(Cl)cc1)S(=O)(=O)c1ccsc1-c1nc(-c2ccc3c(c2)OCO3)no1	none (no result: Mtb FBA inh, Mtb bLac sens, Rv3671c protease, Mtb UGM inh, GDH-TPI inh)
COc1cc(C(=O)NN2C(=O)c3ccccc3C2=O)cc(OC)c1OC	none (no result: Mtb FBA inh, Mtb bLac sens, Rv3671c protease, Mtb UGM inh, GDH-TPI inh)
Cc1cccc(-n2c(Cc3cccn3C)nnc2SCC(=O)N2CCN(c3ccccc3)CC2)c1C	SSB-PriA inh 36.0 (no result: Mtb FBA inh, Mtb bLac sens, Rv3671c protease, Mtb UGM inh, GDH-TPI inh)
COc1ccc(C2CC(c3cccc(C(F)(F)F)c3)=NN2c2ccc(S(N)(=O)=O)cc2)cc1 (stereo not given)	Mtb FBA inh active (no result: Mtb bLac sens, Rv3671c protease, Mtb UGM inh)
CCN(CC)CCCNc1oc(-c2cccc(Cl)c2)nc1C#N	Mtb FBA inh 134
CCOC(=O)C1C(=O)C=C(c2ccc(C)cc2)CC1c1ccco1 (stereo not given)	none
Cn1cccc1Cc1nnc(SCC(=O)Nc2ccccc2F)n1-c1ccccc1	SSB-PriA inh 37.0 (no result: Mtb FBA inh, Mtb bLac sens, Rv3671c protease, Mtb UGM inh, GDH-TPI inh)
O=C(C[n+]1ccc(CCSc2ccc(F)cc2)cc1)c1ccccc1	SSB-PriA inh 46
CCc1nc2ccccc2c(=O)n1N=Cc1ccc(Cl)cc1	none (no result: Mtb FBA inh, Mtb bLac sens, Rv3671c protease, Mtb UGM inh, GDH-TPI inh)
CN(C)CCCNC(CC(=O)Nc1cc(Cl)ccc1Cl)C(=O)O (stereo not given)	none (no result: Mtb FBA inh, Mtb bLac sens, Rv3671c protease, Mtb UGM inh, GDH-TPI inh)
CCCc1nc2ccccc2c(=O)n1/N=C/c1ccc(O)cc1O	GDH-TPI inh 31 (no result: SSB-PriA inh)
CC(C)c1ccc(NC(=O)C(=O)NCC(c2ccsc2)N2CCCC2)cc1 (stereo not given)	none (no result: Mtb FBA inh, Mtb bLac sens, Rv3671c protease, Mtb UGM inh, GDH-TPI inh)
Cc1sc2nc3scc(C)n3c(=O)c2c1C	none (no result: Mtb FBA inh, Mtb bLac sens, Rv3671c protease, Mtb UGM inh, GDH-TPI inh)
CCOc1cc(C=NNC(=O)COc2ccccc2C)ccc1OC(=O)c1cccs1	none (no result: Mtb FBA inh, Mtb bLac sens, Rv3671c protease, Mtb UGM inh, GDH-TPI inh)
Cn1c(NC(=O)c2ccc(F)cc2)c(-c2cccs2)c(=O)c2ccccc21	none
N#Cc1nc(-c2cccc(Cl)c2)oc1NCc1cccnc1	Mtb FBA inh 141
NS(=O)(=O)c1ccc(N2N=C(c3ccccc3)CC2c2ccc(F)cc2)cc1 (stereo not given)	Mtb FBA inh active
